Results on seven molecules are retold here after PubChem BioAssay (Tox21).

Unmarked numbers belong to inactive results. Records with an inconclusive call do not appear. Activity calls are given as the source filed them. Unless noted, calls follow the shape of the dose curve; as a rule, active = well fitted curve in the direction sought with a large enough effect in the repeat runs; inconclusive = weak or mixed curves; inactive = no such curve, though single readings can be large; an effect the other way counts as inactive or inconclusive.

Experiment [1] can be described thus: A CellTox Green Cytotoxicity Assay to monitor cytotoxicity in HepG2 cells - 0 hour (AID 1224882). Also: nearly all actives have a fitted effect of over 35% in size. In short, it runs like this:
(§1)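 HepG2 cells, 600/well, preincubated 5 h with CellTox Green dye, then exposed to Tox21 compounds in DMSO at 37 C for up to 40 h. Dead-cell DNA fluorescence read at the indicated time point.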

A short description of experiment [2]: A CellTox Green Cytotoxicity Assay to monitor cytotoxicity in HepG2 cells - 32 hour (AID 1224883). Also: nearly all actives have a fitted effect of over 50% in size. In short, it runs like this: as §1
Experiment [3] can be described thus: A CellTox Green Cytotoxicity Assay to monitor cytotoxicity in HEK293 cells - 8 hour (AID 1224884). Also: nearly all actives have a fitted effect of over 35% in size. Put shortly:
(§2)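 HEK293 cells, 600/well, were preincubated 5 hours and then exposed to compounds at 37 C for up to 40 hours. A cell-impermeant cyanine dye staining dead-cell DNA was read by fluorescence at 0, 8, 16, 24, 32 and 40 h time points.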

Experiment [4] can be described thus: qHTS RealTime-Glo MT Cell Viability Assay in HepG2 cells - 16 hour (AID 1224885). Also: nearly all actives have a fitted effect of over 50% in size. In short, it runs like this: (§3)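 HepG2 suspension premixed with RealTime-Glo reagents is plated at 600 cells per well and left 5 h at 37 C/5% CO2. Compounds in DMSO then go in, and bioluminescence reflecting viable cell number is recorded over 40 h.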
Experiment [5] can be described thus: qHTS RealTime-Glo MT Cell Viability Assay in HEK293 cells - 24 hour (AID 1224886). Also: top concentration of the series differs between compounds; nearly all actives have a fitted effect of over 50% in size. In short, it runs like this:
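Reads taken at 0, 8, 16, 24, 32 and 40 h from the same wells. HEK293 cells (600/well) carried RealTime-Glo reagents from seeding, with compound added after a 5 h settle at 37 C.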
In general terms: In qHTS, concentration-response curves come from the screen itself.

Experiment [6] in a line: qHTS RealTime-Glo MT Cell Viability Assay in HEK293 cells - 8 hour (AID 1224887). Also: top concentration of the series differs between compounds; nearly all actives have a fitted effect of over 50% in size. In short, it runs like this:
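600 cells/well were plated with the nonlytic NanoLuc/prosubstrate reagent, pre-incubated 5 h, then given 23 nL of compound in DMSO. Incubation at 37 C for 40 h, with luminescence from viable-cell-reduced substrate read repeatedly from 0 h.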

A short description of experiment [7]: A CellTox Green Cytotoxicity Assay to monitor cytotoxicity in HEK293 cells - 16 hour (AID 1224888). Also: nearly all actives have a fitted effect of over 35% in size. Put shortly: as §2
Experiment [8] in a line: qHTS RealTime-Glo MT Cell Viability Assay in HepG2 cells - 0 hour (AID 1224889). Also: nearly all actives have a fitted effect of over 50% in size. In short, it runs like this: as §3
Experiment [9] is described as follows: A CellTox Green Cytotoxicity Assay to monitor cytotoxicity in HepG2 cells - 8 hour (AID 1224890). Also: nearly all actives have a fitted effect of over 45% in size. Put shortly:
as §1

A short description of experiment [10]: qHTS assay to identify small molecule antagonists of the estrogen receptor alpha (ER-alpha) signaling pathway using the BG1 cell line in the presence of 0.1 nM 17-beta-estradiol - cell viability counter screen (AID 1259241). Also: nearly all actives have a fitted effect of over 40% in size. Put shortly:
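Live-cell protease activity (CellTiter-Fluor fluorescence, 30 min) was read in the same wells after VM7Luc4E2 cells had been exposed to compounds with 0.1 nM 17beta-estradiol for 22 hr at 37C.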

Experiment [11] can be described thus: qHTS assay to identify small molecule antagonists of the androgen receptor (AR) signaling pathway using the MDA cell line in the presence of 0.5 nM R1881 - cell viability counter screen (AID 1259242). Also: nearly all actives have a fitted effect of over 45% in size. Put shortly: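 MDA-kb2 cells (MMTV-luciferase, AR/GR responsive) were treated with compounds plus 0.5 nM R1881 (final) for 16 hr at 37C, 0% CO2. Viability was then read in the same wells as live-cell protease fluorescence (CellTiter-Fluor, 30 min).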

Experiment [12] in a line: qHTS assay to identify small molecule phospholipidosis (PLD) inducers (AID 1259344; active = well fitted curve in the direction sought with a large enough effect; an effect the other way counts as inactive or inconclusive). Put shortly: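 HepG2 cells grown on collagen I take up LipidTOX Red while exposed to compound for 24 h; after fixation they are imaged at 20x and pit metrics are extracted.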
Experiment [13] can be described thus: qHTS assay to identify small molecule HDAC inhibitors (AID 1259364). Also: top concentration of the series differs between compounds; nearly all actives have a fitted effect of over 45% in size. Put shortly:
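Wild-type HCT-116 cells, plated overnight at 37 C, exposed to compounds 2 hr at 37 C; luminogenic HDAC-Glo substrate then added 30 min at room temperature. Luminescence reports relative endogenous class I/II HDAC activity.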

The nature of experiment [14]: qHTS assay to identify small molecule agonists of the sonic hedgehog signaling (Shh) pathway - cell viability counter screen (AID 1259366). Also: nearly all actives have a fitted effect of over 50% in size. Put shortly:
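CellTiter-Fluor fluorescence read-out, 1 hr at 37C, added after 23hr compound exposure. Cells: 3T3 Gli1-Luc, an NIH/3T3 clone with stably integrated Gli1-Luc reporter, plated 4hr before compound.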

A short description of experiment [15]: qHTS assay to identify small molecule antagonists of the sonic hedgehog signaling (Shh) pathway - cell viability counter screen (AID 1259367). Also: nearly all actives have a fitted effect of over 55% in size. In short, it runs like this: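 After a 4 hr settling period, 3T3 Gli1-Luc cells were treated with DMSO-dissolved chemicals and conditioned medium, kept 24 hr at 37C in 5% CO2, and assayed for viability by CellTiter-Fluor fluorescence following 1 hr reagent incubation.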

The nature of experiment [16]: qHTS assay to identify small molecule agonists of the sonic hedgehog signaling (Shh) pathway (AID 1259368; calls by dose curve;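 also: NIH/3T3-derived 3T3Gli1-Luc cells carrying a stable Gli1-driven firefly luciferase reporter; series mostly up to about 92 µM; nearly all actives have a fitted effect of over 15% in size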). In short, it runs like this: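 NIH/3T3-derived 3T3Gli1-Luc cells with stably integrated Gli1-driven firefly luciferase, 2,000 cells/well, compounds added after 4 hr. Incubated 24 hr at 37C, 5% CO2; luminescence read after 30 min with luciferase reagent at room temperature.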

The nature of experiment [17]: qHTS assay to identify small molecule antagonists of the sonic hedgehog signaling (Shh) pathway (AID 1259369; calls by dose curve; also: nearly all actives have a fitted effect of over 45% in size; also: potency is read from the fitted curve at half-maximal effect). Put shortly: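 NIH/3T3-derived Gli1-Luc reporter cells plated 4 h, dosed with compound, then stimulated with conditioned medium for 24 h at 37 C. Firefly luciferase luminescence read after 30 min with detection reagent at room temperature.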
The nature of experiment [18]: qHTS assay to identify small molecule HDAC inhibitors - cell viability counter screen (AID 1259365). Put shortly:
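HCT-116 (wild type), 1,500 cells/well, overnight 37C/5% CO2; compound in DMSO 2hr; CellTiter-Glo 30min RT; luminescence read.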

As for `CC(C(=O)O)c1cccc(Oc2ccccc2)c1` (stereo not drawn), the Potency entry in experiment [1], in experiment [2], in experiment [5], in [6], in [8] and in experiment [13] was “inactive” each time. Further, the Potency result in [14], in [15] and in experiment [17] was “inactive” in each case. In addition, the outcome in experiment [3], in [4], in experiment [7], in [9], in experiment [10] and in experiment [11] was inactive. For the same molecule, the outcome in experiment [12] and in [16] was inactive.
Turning to `Nc1ccncc1N`, the Potency entry in experiment [1], in experiment [2], in experiment [5], in experiment [6], in experiment [8] and in experiment [13] was “inactive” in each case. Further, the Potency result in experiment [14], in experiment [15] and in [17] was “inactive” each time. Moreover, the call in [3], in experiment [4], in [7], in experiment [9], in experiment [10] and in experiment [11] was inactive. Besides, the result in experiment [12] and in experiment [18] was inactive.
Consider `CCCCc1nc(Cl)c(CO)n1Cc1ccc(-c2ccccc2-c2nn[nH]n2)cc1`, for which the Potency entry in [1], in experiment [2], in experiment [5], in experiment [6], in experiment [8] and in experiment [13] was “inactive” throughout. Besides, the Potency result in experiment [14] and in [15] was “inactive” in each case. The outcome in experiment [3], in experiment [4], in experiment [7], in experiment [9], in experiment [10] and in [11] was inactive. Besides, the molecule was called inactive in experiment [12], in experiment [18] and in experiment [16]. In experiment [17], the Potency was 596 nM (active).
As to `CN(C)C(=O)Oc1ccc[n+](C)c1`, the Potency result in [1], in [2], in experiment [5], in experiment [6], in experiment [8] and in experiment [13] was “inactive” in each case. The Potency result in experiment [14], in experiment [15] and in experiment [17] was “inactive” each time. Also, the molecule was classed as inactive in experiment [3], in experiment [4], in [7], in [9], in experiment [10] and in experiment [11]. Further, the result in experiment [12], in experiment [18] and in [16] was inactive.
With `C=C(C)C(=O)OCCOCCOCCOCCOC(=O)C(=C)C`, the Potency result in [1], in experiment [2], in [5], in experiment [6], in experiment [8] and in experiment [13] was “inactive” each time. Further, the Potency entry in [14], in [15] and in experiment [17] was “inactive” each time. Further, the call in experiment [3], in [4], in [7], in experiment [9], in experiment [10] and in experiment [11] was inactive. Further, the result in [18] and in experiment [16] was inactive.
Regarding `C=C(C)C(=O)OCC1CCCO1` (stereo not drawn), the Potency entry in [1], in experiment [2], in [5], in experiment [6], in experiment [8] and in experiment [13] was “inactive” each time. Also, the Potency entry in [14], in experiment [15] and in experiment [17] was “inactive” throughout. In addition, the outcome in experiment [3], in experiment [4], in [7], in [9], in experiment [11] and in experiment [18] was inactive. Also, the result in [16] was inactive.
In the case of `CCOc1ccccc1OCC`, the Potency entry in experiment [1], in experiment [2], in experiment [5], in [6], in experiment [8] and in experiment [13] was “inactive” in each case. In addition, the Potency result in [14], in experiment [15] and in [17] was “inactive” throughout. Further, the result in experiment [3], in experiment [4], in experiment [7], in experiment [9], in [11] and in [16] was inactive.
